gsp ag: qHTS for Agonist of gsp, the Etiologic Mutation Responsible for Fibrous Dysplasia/McCune-Albright Syndrome: qHTS. Potency, µM (top dose mostly 76.9 µM), actives largely listed as activators. gsp mutant cells, cAMP HTRF, 30 min. AID 624287, 2012. 340,000 tested, 0.13% active; active = well fitted activation curve with a large enough effect; inconclusive = small, poorly fitted or top-dose-only effect, or another doubt; inactive = no such curve, though single readings can be large or run the other way; cell line not stated here;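 also: phosphodiesterase inhibitor Ro 20-1724 added with compounds to block cAMP breakdown; nearly all actives have a fitted effect of over 60% in size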
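Cells in DMEM/10% FBS with G418 were pretreated with compounds in DMSO plus […] (300 uM stock) for 30 min at 37C. cAMP was measured by HTRF (cAMP-d2 plus anti-cAMP antibody-K) after 30 min at room temperature.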
gsp antag: qHTS for Antagonists of gsp, the Etiologic Mutation Responsible for Fibrous Dysplasia/McCune-Albright Syndrome: qHTS; gsp-mutant cells, cAMP HTRF, 30 min; Potency, µM (series often up to 76.9 µM), usual class: inhibitors; 340,000 tested, 0.4% active; AID 624288, 2012; calls by dose curve; cell line not stated here;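 also: intracellular cAMP measured with PDE inhibitor Ro 20-1724 present during compound exposure; nearly all actives have a fitted effect of over 65% in size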
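HTRF cAMP measurement after 30 min RT detection following 30 min, 37C compound treatment alongside […] (added as 300 uM solution) in G418-selected cells seeded at 2000/well and grown 16–24 h.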
BRCA1 expr act: qHTS Assay to Identify Small Molecule Activators of BRCA1 Expression; AID 624202, 2012; 380,000 tested, 1.1% active; Potency, µM (highest dose often 46.1 µM), hits mostly activators; MCF7-BRCA1-FFLuc reporter, luminescence, 48 h; response scale: scaled: vehicle 0%, 10 µM genistein 100%; also: nearly all actives have a fitted effect of over 80% in size
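Luminescence from a BRCA1-driven firefly luciferase in MCF7 cells was read after 48 h compound exposure at 37 C. Data normalized against DMSO and a 10microM genistein activation control, then curve-fitted across the titration.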
mIDH1 inhibitor: qHTS for Inhibitors of mutant isocitrate dehydrogenase 1 (IDH1): qHTS; Isocitrate dehydrogenase [NADP] cytoplasmic (Homo sapiens), O75874; IDH1-R132H enzyme, NADPH consumption, diaphorase/resazurin fluorescence; Potency, µM (top dose mostly 76.6 µM), most hits filed as inhibitors; 390,000 tested, 0.093% active; AID 602179, 2012; also: nearly all actives have a fitted effect of over 65% in size
Target sequence (O75874 whole entry R132H, stated change not applied): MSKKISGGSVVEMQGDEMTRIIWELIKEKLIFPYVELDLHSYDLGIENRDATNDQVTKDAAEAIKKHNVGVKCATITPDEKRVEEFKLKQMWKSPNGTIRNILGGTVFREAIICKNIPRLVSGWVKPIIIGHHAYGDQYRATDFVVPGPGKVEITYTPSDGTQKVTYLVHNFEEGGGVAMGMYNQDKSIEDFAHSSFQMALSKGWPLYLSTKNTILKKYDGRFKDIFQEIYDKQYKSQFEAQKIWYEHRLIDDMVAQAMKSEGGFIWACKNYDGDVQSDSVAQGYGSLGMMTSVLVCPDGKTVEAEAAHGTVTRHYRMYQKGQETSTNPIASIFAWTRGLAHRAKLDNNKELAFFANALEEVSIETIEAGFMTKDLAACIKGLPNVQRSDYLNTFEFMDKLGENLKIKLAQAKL
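IDH1-R132H (0.5 ug/mL) preincubated 30 min with compound, then NADPH (0.016 mM) and alpha-KG (2 mM) added; 80 min at RT, pH 7.5. Remaining NADPH coupled via diaphorase/resazurin to fluorescence (540/590 nm); concentration-response curves normalized to no-enzyme control.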
IL-2 act: qHTS of IL-2 Activators; IL-2 activation reporter assay, cell-based qHTS; stimulated with anti-CD3/CD4/CD28 beads; in transgenic mouse T cells; activation, % (series mostly up to about 46 µM); 360,000 tested, 0.065% active; in the data active = activation above about 50%; inconclusive = mostly about 30% to 49%
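Using fluorescent plate cytometry, EGFP and DsRed are detected in transgenic mouse T cells stimulated 18 h at 37 degrees C with antibody-coated beads after 60 min compound pretreatment.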
Large screens that a line does not name were inactive. Shown are actives, neighbours in structure and some others; about 1.5% of the full set was active somewhere. Unless noted, calls follow the shape of the dose curve; as a rule, active = well fitted curve in the direction sought with a large enough effect; inconclusive = small, poorly fitted or top-dose-only effect, or another doubt; inactive = no such curve, though single readings can be large; an effect the other way counts as inactive or inconclusive.

CCN(CC)c1nc2ccccc2nc1C(=O)Nc1cc(OC)c(OC)c(OC)c1	none (no result: gsp ag, gsp antag, BRCA1 expr act, IL-2 act)
Cc1cccc(-c2cnc(C(O)c3ccc(Cl)cc3C)[nH]2)c1 (configuration not stated)	none (no result: gsp ag, gsp antag, mIDH1 inhibitor)
CCn1c(=O)cc(SCC(=O)NCCCN2CCC(C)CC2)c2ccccc21	gsp ag inconclusive
O=c1[nH][nH]c(=O)c2c(NS(=O)(=O)c3ccccc3)cccc12	BRCA1 expr act 13µM
COc1ccc(/C(N)=N/OC(=O)c2cccs2)cc1OC	BRCA1 expr act 8.91µM
COc1ccc2cc(CCN3C(=O)c4ccccc4C3=O)c(=O)[nH]c2c1	gsp ag 11.2µM
COc1ccc(CCC(=O)Nc2sccc2C#N)cc1	BRCA1 expr act 11µM
O=C(Nc1cccc(O)c1)c1cc(-c2cccs2)on1	none
COc1ccc2nc(N3CCC(C)CC3)c(C#N)cc2c1	BRCA1 expr act 11µM
COc1ccccc1NC(=O)Cn1c(SCC(=O)NCc2ccccc2)nc2ccccc21	none (no result: gsp ag, gsp antag, IL-2 act)
CCC(=O)C1CCCN(C(=O)c2ccc3nc(-c4cccc(OC)c4)oc3c2)C1 (configuration not stated)	none
Cc1oc(-c2ccc(Cl)cc2)cc1C(=O)N1CCC1(C)C(=O)O (configuration not stated)	BRCA1 expr act 8.9µM (no result: gsp ag, gsp antag, mIDH1 inhibitor)
Cn1c(SCc2ccc(Cl)cc2)nnc1-c1ccc(NC(=O)CCc2ccccc2)cc1	none (no result: gsp ag, gsp antag, mIDH1 inhibitor, IL-2 act)
O=C(COc1ccc2c3c(c(=O)oc2c1)CCC3)NCCCN1CCOCC1	gsp ag inconclusive
O=C(COc1ccc2c(c1)oc(=O)c1ccccc12)NCCCN1CCOCC1	gsp antag active
COc1ccc2c(c1)CC/C(=C\C=C\c1ccccc1OC)C2=O	gsp antag inconclusive, BRCA1 expr act 11µM
Cc1sc2ccccc2[n+]1CCCCBr	none (no result: gsp ag, gsp antag, mIDH1 inhibitor, IL-2 act)
COc1ccc(CCNC(=O)c2ccc3c(c2)CCN3S(=O)(=O)c2ccccc2)cc1OC	none (no result: gsp ag, gsp antag, BRCA1 expr act, IL-2 act)
CCOc1ccc(-c2ccc(SCc3ccccn3)nn2)cc1	BRCA1 expr act 4.5µM
CCOc1ccc2nc(SCC(=O)N(C)C)[nH]c2c1	BRCA1 expr act 10µM
CCOC(=O)c1ccc(NC(=O)CCc2nc(-c3ccccc3)no2)cc1	gsp antag 39.8µM
Cc1ccc(CC(=O)Nc2c(C(=O)N3CCN(c4ccccc4F)CC3)oc3ccccc23)cc1	none (no result: gsp ag, gsp antag, BRCA1 expr act, IL-2 act)
CC(/C=C/c1ccccc1F)=N\NC(=O)c1ccccc1	BRCA1 expr act 3.2µM
COc1ccc(Cc2nnc(SCC(=O)NC3(C#N)CCCCC3)n2N)cc1	none
CNC(=O)COc1ccc(Nc2nnc(-c3ccc(C)c(S(=O)(=O)NC(C)(C)C)c3)c3ccccc23)cc1	none (no result: gsp ag, gsp antag, BRCA1 expr act, IL-2 act)
COc1cc2ncnc(N3CCN(C(=O)Nc4ccc(Oc5ccccc5)cc4)CC3)c2cc1OC	none (no result: gsp ag, gsp antag, mIDH1 inhibitor, IL-2 act)
O=C(CCc1ccccc1)Nc1cc(S(=O)(=O)N2CCOCC2)ccc1N1CCCC1	none
CCc1ccc(NC(=O)CSc2ccc(-c3ccccn3)nn2)cc1	none
Cc1ccnc(Nc2nc(-c3ccc(O)cc3O)cs2)c1	BRCA1 expr act 7.94µM
CCOC(=O)c1ccc(NC(=O)Cn2nnc3ccccc32)cc1	BRCA1 expr act 3.98µM
Cc1cc(-c2ccccc2)nc(SCc2ccc(C(=O)O)o2)n1	none
Oc1ccc(Br)cc1C1C=C(c2ccc3c(c2)OCO3)NC(c2ccc(Br)cc2)N1 (configuration not stated)	none (no result: gsp ag, gsp antag, mIDH1 inhibitor, IL-2 act)
Cc1ccc(/C=N/NC(=O)c2ccco2)cc1	none
O=C(c1ccc(CS(=O)Cc2ccc(Cl)cc2)o1)N1CCN(c2cccc(Cl)c2)CC1 (configuration not stated)	gsp antag 32µM
Cn1cccc1/C=C1\SC(=O)N(c2ccc(O)cc2)C1=O	BRCA1 expr act 10µM, IL-2 act 51
CCNC(=S)N/N=C/c1cc(C)ccc1C	none
CC(C)(C)c1nnc(SCC(=O)Nc2ccc(N3CCCCC3)cc2)n1N	BRCA1 expr act 3.98µM
CC(O)(c1ccccc1)c1nc(-c2cccc(C(=O)O)c2)cs1 (configuration not stated)	BRCA1 expr act 10µM (no result: gsp ag, gsp antag, mIDH1 inhibitor)
O=C(Nc1nc2c(Cl)ccc(Cl)c2s1)C1CC1	none
CCc1c(C(=O)Nc2ccccc2)c(C)[nH]c(=S)c1C#N	gsp ag 13µM
